# Measurements: PubChem BioAssay AID1345085 (National Center for Advancing Translational Sciences (NCATS), 2018)
# Results filed as inconclusive are left out. Values without a mark were called inactive. Calls of active or inactive are those of the source. The call rests on the fitted dose curve; in most records, active means well fitted cell-killing curve with a large enough effect; inconclusive means small, poorly fitted or top-dose-only effect, or effect the other way; inactive means no such curve, though single readings can be large or run the other way.
# System: Hek293T
# Experiment: Confirmatory qHTS for gynecologic anti-cancer compounds from libraries of approved drugs and bioactive compounds; further: nearly all actives have a fitted effect of over 55% in size
# Details: gynecologic cancer cell panel viability, ATPlite luminescence, 48 h; series mostly up to 57.6 µM; activity change, negative = viability loss: at the top concentration
# Source text: National Center for Advancing Translational Sciences [NCATS] Assay Overview: Chemotherapeutic drug responses vary from cancer to cancer and from patient to patient. These variations could be caused by a number of factors including patient genomic background, tumor mutations, tumor heterogeneity, and aspects of drug treatment. Chemotherapeutic drug resistance is also a common issue and can lead to ineffective treatment and patient death. Here we have profiled the cell killing effects of thousands of compounds to characterize the responses in three gynecological cancers, identify cancer-selective compounds, and understand the diversity of responses to these compounds from pan-cancer suppressors to single cell line selective compounds. In this assay, we screened a 7,914 compound drug library that included approved drug and bioactive compounds in six ovarian, three cervical, and two placental cancer cell lines using the ATPlite assay for cell viability. ATPlite is a luminescence based assay reliant on the conversion of a luciferase substrate to light in the presence of ATP. As a cytotoxic compound will suppress growth and decrease the number of cells, the concentration of ATP will decrease, and less light signal will be detected in the well. Hits were selected from the primary screen for follow-up confirmation. For the confirmation screens, the ovarian cancer cell lines included CAOV-3, SK-OV-3, SW 626, ES-2, PA-1, and TOV-21G. The cervical cancer cell lines included HeLa, Ca Ski, and C-33 A. The placental cancer cell lines included JEG-3 and JAR. HEK 293T cells were used as the control cell line to determine the selectivity index. The ATPlite assay was used to determine the IC50 values.
# Assay Protocol Summary: 1,000 cells in 4 uL of media were dispensed into white, solid bottom 1536-well plates using a Multidrop Combi (Thermo Scientific). The Assay plates were incubated for 16 hours at 37 C with 5% CO2 in assay plates, followed by the addition of 23 nL of DMSO or drug dissolved in DMSO. . Each compound was assayed in 11 concentrations (1:3 dilution) from 57.5 uM to 0.977 nM, using the automated Wako 1536 Pin Tool workstation and incubated at 37 C with 5% CO2 48 hours. 4 uL of ATPlite, the ATP monitoring reagent, was then added to the each well of the assay plates using the Multidrop Combi reagent dispenser followed by incubation for 15 minutes at room temperature. The resulting luminescence was measured using the ViewLux plate reader.
# On the % scale 0 is the no-effect control and ±100 the full control effect; potency means the concentration at half of the fitted maximal effect.
SMILES,Potency,"activity change, negative = viability loss [%]"
COc1cc(N2CCC(N3CCN(C)CC3)CC2)ccc1Nc1ncc(Cl)c(Nc2ccccc2S(=O)(=O)C(C)C)n1,21.7 µM (active),
CCc1c2c(nc3ccc(O)cc13)-c1cc3c(c(=O)n1C2)COC(=O)[C@]3(O)CC,0.611 µM (active),
CC(C)CC(=O)Nc1n[nH]c2c1CN(C(=O)C1CCN(C)CC1)C2(C)C,1.37 µM (active),
CCC1C(=O)N(C)c2cnc(Nc3ccc(C(=O)NC4CCN(C)CC4)cc3OC)nc2N1C1CCCC1 (stereo not given),0.0193 µM (active),
COc1cc2c(Oc3ccc(-c4cnc(Nc5ccc(F)cc5)n(C)c4=O)cc3F)ccnc2cc1OCCCN1CCOCC1,15.3 µM (active),
CN(C)C(CCOc1cccc2ccccc12)c1ccccc1 (stereo not given),,-10.6
C[C@@]1(C(=O)Nc2ccc(F)nc2)CCCN1c1nc(Nc2cc(C3CC3)[nH]n2)c2cccn2n1,,10.3
CCC1C(=O)N(C)c2cnc(Nc3ccc(C(=O)NC4CCC(N5CCN(CC6CC6)CC5)CC4)cc3OC)nc2N1C(C)C (stereo not given),0.0611 µM (active),
NCCOc1cc(C(=O)Nc2cc(OCCN)c3ccccc3n2)nc(C(=O)Nc2cc(OCCN)c3ccccc3n2)c1,,3.25
CCOc1cc2ncc(C#N)c(Nc3ccc(F)c(Cl)c3)c2cc1NC(=O)/C=C/CN(C)C,15.3 µM (active),
CC(C)Oc1ccc(C(=O)NC(CNC(=O)CN(C)C)Cc2ccc(-c3cn4cccc(C(C)O)c4n3)cc2)cc1Cl (stereo not given),,-16.2
CCCCc1nc2cc(/C=C/C(=O)NO)ccc2n1CCN(CC)CC,1.72 µM (active),
Cc1nc(Nc2n[nH]c3c2CN(C(=O)NC(CN(C)C)c2ccccc2)C3(C)C)c2sccc2n1 (stereo not given),9.68 µM (active),
COc1cc2c(Nc3ccc(NC(=O)c4ccccc4)cc3)ncnc2cc1OCCCN1CCOCC1,24.3 µM (active),
CC(Oc1cc(-n2cnc3ccc(CN4CCN(C)CC4)cc32)sc1C(N)=O)c1ccccc1C(F)(F)F (stereo not given),24.3 µM (active),
CCN1CCN(Cc2ccc(Nc3ncc(F)c(-c4cc(F)c5nc(C)n(C(C)C)c5c4)n3)nc2)CC1,,-21.2
CS(=O)(=O)c1ccc(-c2cnc(N)c(C(=O)Nc3ccccc3)n2)cc1,,4.76
Nc1ccccc1NC(=O)c1ccc(CNC(=O)OCc2cccnc2)cc1,,-21.3
CCCC(Nc1nc(-c2ccc(NC(=O)NCC)c(OC)c2)ncc1C)c1cccnc1 (stereo not given),,-23.7
CCCCc1oc2ccc(NS(C)(=O)=O)cc2c1C(=O)c1ccc(OCCCN(CCCC)CCCC)cc1,27.3 µM (active),

SMILES,Potency,"activity change, negative = viability loss [%]"
CCN[C@H]1C[C@H](C)S(=O)(=O)c2sc(S(N)(=O)=O)cc21,,0.966
C1CCC(C(CC2CCCCN2)C2CCCCC2)CC1 (stereo not given),27.3 µM (active),
CN(C)/N=N/c1nc[nH]c1C(N)=O,,9.55
Cc1ccc(-n2[nH]c(C)c(N=Nc3cccc(-c4cccc(C(=O)O)c4)c3O)c2=O)cc1C,,-11
CC1=C(CO)C(=O)O[C@@H]([C@@H](C)[C@H]2CC[C@H]3[C@@H]4C[C@H]5O[C@]56[C@@H](O)C=CC(=O)[C@]6(C)[C@H]4CC[C@]23C)C1,2.37 µM (active),
COc1cc(Nc2ncc3c(n2)-c2ccc(Cl)cc2C(c2c(F)cccc2OC)=NC3)ccc1C(=O)O,,-7.66
CC(C)C[C@H](NC(=O)[C@@H](NC(=O)c1cccc(-c2ccccc2)n1)[C@@H](C)O)B(O)O,0.193 µM (active),
CC(C)(C)C(=O)OCOP(=O)(COCCn1cnc2c(N)ncnc21)OCOC(=O)C(C)(C)C,3.43 µM (active),
Cc1nc(N)nc(N)c1-c1ccc(Cl)c(Cl)c1,1.22 µM (active),
Cc1ccc(C(=O)Nc2ccc(CN3CCN(C)CC3)c(C(F)(F)F)c2)cc1C#Cc1cnc2[nH]ncc2c1,21.7 µM (active),
CC[C@@]1(O)C(=O)OCc2c1cc1n(c2=O)Cc2c-1nc1ccccc1c2/C=N/OC(C)(C)C,0.172 µM (active),
CC(C)Oc1ccc2c(=O)c(-c3ccccc3)coc2c1,4.85 µM (active),
O=C1c2c(O)ccc(O)c2C(=O)c2c(NCCNCCO)ccc(NCCNCCO)c21,0.863 µM (active),
CCN1CCN(Cc2ccc(-c3cc4c(NC(C)c5ccccc5)ncnc4[nH]3)cc2)CC1 (stereo not given),27.3 µM (active),
Cc1cnc(Nc2ccc(CN3CCOCC3)cc2)nc1Nc1cccc(S(=O)(=O)NC(C)(C)C)c1,17.2 µM (active),
COc1ccc2c(c1OC)C(=O)O[C@@H]2[C@H]1c2c(cc3c(c2OC)OCO3)CCN1C,,4.29
CC(C)C[C@H](NC(=O)[C@H](Cc1ccccc1)NC(=O)c1cnccn1)B(O)O,0.0306 µM (active),
CN(C)C1CCN(C(=O)c2ccc(NC(=O)Nc3nc(N4CCOCC4)nc(N4CCOCC4)n3)cc2)CC1,0.485 µM (active),
Cc1ccccc1C(OCCN(C)C)c1ccccc1 (stereo not given),,1.95
CCN(CC)CCOc1ccc(/C(=C(\Cl)c2ccccc2)c2ccccc2)cc1,126 µM (active),
